From PubChem BioAssay (NCATS)
Results filed as inconclusive are left out. Active and inactive are the calls of the source. Unless noted, the call rests on the fitted dose curve; in most records, active means well fitted cell-killing curve with a large enough effect; inconclusive means small, poorly fitted or top-dose-only effect; inactive means flat fitted curve, though single readings scatter.

Legend:
[1] = Cell Viability - LYMP2-002 (AID 977); further: series mostly up to about 92 µM
How it was run: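 Human lymphoblastoid cells, 2500/well, complete medium; 5 h 37 C settle; compound 24 h 37 C; CellTiter-Glo, 30 min RT; luminescence. Decrease in ATP = cytotoxicity; AC50 via Hill equation.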

[2] = Cell Viability - LYMP2-006 (AID 978); further: series mostly up to about 92 µM; nearly all actives have a fitted effect of over 60% in size
How it was run: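 Potency values are Hill-fit AC50s for decreases in intracellular ATP (CellTiter-Glo luminescence). LYMP2-006 lymphoblastoid cells, 2500 per well, were exposed to compound in complete culture medium for 24 hr at 37 C.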

[3] = Cell Viability - LYMP2-007 (AID 979);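 further: cells exposed to compound for 24 h before reading; nearly all actives have a fitted effect of over 60% in size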
How it was run: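 Cells are seeded at 2500 per well and rested 5 hr. Compounds are then added over a concentration series for 24 hr at 37 C. CellTiter-Glo is added for 30 min at room temperature before luminescence reading.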

[4] = Cell Viability - LYMP2-008 (AID 980); further: nearly all actives have a fitted effect of over 60% in size
How it was run: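 Cells seeded at 2500/well and rested 5 hr at 37 C; compounds added over a concentration range and incubated 24 hr at 37 C; CellTiter-Glo added, 30 min at room temperature; luminescence read and AC50 fitted with Hill model.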

[5] = Cell Viability - LYMP2-010 (AID 981); further: nearly all actives have a fitted effect of over 55% in size
How it was run: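 Steps: seed 2500 LYMP2-010 cells per well; incubate 5 hr at 37 C; add compound; incubate 24 hr at 37 C; add CellTiter-Glo, wait 30 min at room temperature; read luminescence. Concentration-response fitted to Hill equation for AC50.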

[6] = Cell Viability - LYMP2-012 (AID 982);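 further: cellular ATP by luciferase luminescence where a drop means cytotoxicity; cells exposed to compound for one day before reading; nearly all actives have a fitted effect of over 55% in size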
[7] = Cell Viability - LYMP2-016 (AID 984); further: nearly all actives have a fitted effect of over 55% in size
How it was run: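 Cytotoxicity was scored by luminescent ATP content (CellTiter-Glo) after 24 h compound exposure at 37 C of a human lymphoblastoid line at 2500 cells/well. Concentration-response data were fitted to the Hill equation for AC50.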

[8] = Cell Viability - LYMP2-018 (AID 985);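 further: compound exposure lasted 24 hr at 37 °C; nearly all actives have a fitted effect of over 50% in size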
How it was run: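 Seed 2500 lymphoblastoid cells per well, incubate 5 hr at 37 C, add compound and incubate 24 hr at 37 C, add CellTiter-Glo, wait 30 min at room temperature, then read luminescence.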

[9] = Cell Viability - LYMP2-020 (AID 986); further: series mostly up to about 92 µM; nearly all actives have a fitted effect of over 55% in size
How it was run: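 Seed 2500 cells per well and incubate 5 hr at 37 C. Add compounds at a concentration series and incubate 24 hr at 37 C. Add CellTiter-Glo, wait 30 min at RT, read luminescence, and fit a Hill curve for AC50.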

[10] = Cell Viability - LYMP2-022 (AID 987); further: nearly all actives have a fitted effect of over 55% in size
How it was run: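 Cells were seeded at 2500 per well, rested 5 hr at 37 C, and treated with titrated compounds for 24 hr at 37 C. Cellular ATP was then quantified by luciferase luminescence, and AC50 values were derived from Hill-modelled concentration-response curves.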

[11] = Cell Viability - LYMP2-024 (AID 988); further: nearly all actives have a fitted effect of over 60% in size
How it was run: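 qHTS cytotoxicity, human lymphoblastoid line, complete medium; 24 h cpd treatment, 37 C; CellTiter-Glo ATP luminescence readout; tetraoctylammonium bromide positive control; AC50 via Hill fit.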

[12] = Cell Viability - LYMP2-026 (AID 989); further: nearly all actives have a fitted effect of over 50% in size
How it was run: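 Cells are seeded at 2500 per well and held 5 hr at 37 C. Compounds are added in concentration series for 24 hr, then CellTiter-Glo reagent is applied and luminescence read.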

[13] = Cell Viability - LYMP1-002 - Assay at 40 hr (AID 994); further: nearly all actives have a fitted effect of over 60% in size
How it was run: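 Cells are plated at 2500 per well and rested 5 hr at 37 C. Compounds are added and incubated 40 hr at 37 C. CellTiter-Glo reagent is added for 30 min at room temperature before luminescence is read.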

[14] = qHTS Assay for Identification of Small Molecule Inducers of Hypoxia Response (AID 2120; active means well fitted curve in the direction sought with a large enough effect in the signal ratio, with a control signal flat, not every such curve was filed as active; the % refers to the signal ratio)
How it was run: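 Cell-based qHTS for reporter induction: hypoxia response element controlled beta-lactamase in ME-180 cells. Compounds incubated 17 h at 37 degrees C; activity from blue/green (460/530 nm) ratio, inducers ranked by AC50.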

[15] = Cell Viability - LYMP2-025 (AID 976); further: series mostly up to about 92 µM
How it was run: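 Acute cytotoxicity is scored as a concentration-dependent fall in intracellular ATP, measured by luciferase luminescence, in human lymphoblastoid LYMP2-025 cells exposed to compound for 24 hours at 37 C. AC50 values come from standard Hill fits.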

[16] = Cell Viability - LYMP2-014 (AID 983); further: series mostly up to about 92 µM; nearly all actives have a fitted effect of over 50% in size
How it was run: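 Cells are plated at 2500/well and left 5 hr at 37 C. Compounds are added across a concentration range and incubated 24 hr at 37 C in complete medium. CellTiter-Glo is added, and luminescence is read after 30 min at room temperature.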

[17] = Cell Viability - LYMP1-002 - Assay at 24 hr (AID 993)
How it was run: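 Acute toxicity is measured as concentration-dependent loss of cellular ATP in a human lymphoblastoid line (Coriell LYMP1-002) after 24 h treatment in complete medium. ATP is quantified by luciferase luminescence and AC50 derived by Hill modelling.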

Measured: Potency

CCOC(C)(C)C
not listed: [15] | [16] | [17]
inactive: all other assays above

CC(=O)CCc1ccccc1
not listed: [2] | [5]
inactive: all other assays above

Cc1ccc(Cl)cc1N
not listed: [15]
inactive: all other assays above

C=CC(=O)OCCCC
not listed: [2] | [10] | [13]
inactive: all other assays above

Cc1cccc(C)c1[N+](=O)[O-]
not listed: [15]
inactive: all other assays above

CCN(C(=O)N(CC)c1ccccc1)c1ccccc1
not listed: [2] | [10]
inactive: all other assays above

O=C(O)CN(CC(=O)O)CC(=O)O
not listed: [5]
inactive: all other assays above

C[C@@H]1O[C@@H](O[C@@H]2[C@@H](O)[C@H](OCCc3ccc(O)c(O)c3)O[C@H](CO[C@@H]3O[C@H](CO)[C@@H](O)[C@H](O)[C@H]3O)[C@H]2OC(=O)/C=C/c2ccc(O)c(O)c2)[C@H](O)[C@H](O)[C@H]1O
not listed: [5] | [11] | [12] | [13]
inactive: all other assays above

CCCCC=O
not listed: [2]
inactive: all other assays above
